From PubChem BioAssay
Hits are enriched below; roughly 3.7% of the tested compounds scored in any of these assays.
VDR inhibitor: vitamin D3 receptor (human) inhibition. VDR-SRC2-3 peptide fluorescence polarization, 2 h. P11473. actives 0.93% (n = 400,000). Potency, µM, inactives show max response, negative = inhibition, actives largely listed as inhibitors; also: potency is read from the fitted curve at half-maximal effect; % is scaled to controls: 0 for no effect and ±100 for the full control effect
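FP read-out; VDR + SRC2-3 coactivator peptide; 23 nl compound by pintool; 2 h RT incubation; reagents held at 4 deg C, protected from light.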
PLK1 PBD block: blocks phosphopeptide binding to human PLK1 polo-box domain. P53350. Plk1 PBD binding of FITC phosphopeptide, fluorescence polarization. Potency, µM, without a hit: max response, negative = inhibition, usual class: inhibitors. actives 2.8% (n = 360,000). AID 720504; also: potency is read from the fitted curve at half-maximal effect; series mostly up to about 57 µM; % is scaled to controls: 0 for no effect and ±100 for the full control effect; nearly all actives have a fitted effect of over 65% in size
TCR act: T cell receptor activation. primary human leukocytes, anti-CD3, IL-2 HTRF, 48 h. Potency, µM (series often up to 9.22 µM), without a hit: at the top dose activation of IL-2 secretion, hits mostly activators. 330,000 tested, under 10 active; also: % of control where 0% means no effect
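Activity was scored as IL-2 release from primary human leukocytes given only a TCR signal (a-CD3 beads) plus compound for 48 hr. Detection used a two-antibody HTRF format read at 665nm.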
WRN helicase inh: inhibitors of human WRN helicase | Q14191 | WRN helicase unwinding, fluorescent forked duplex, kinetic | Potency, µM (doses to about 114 µM), for inactives: top-dose activity change, negative = inhibition, actives largely listed as inhibitors | actives 0.46% (n = 360,000) | AID 651768; also: potency is read from the fitted curve at half-maximal effect; % is scaled to controls: 0 for no effect and ±100 for the full control effect; nearly all actives have a fitted effect of over 55% in size
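Kinetic red-fluorescence monitoring (525/598 nm) tracks WRN helicase activity after 100 nM fluorophore-quencher forked duplex and 2 mM ATP are added to 20 nM enzyme pretreated 15 min at room temperature with compound.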
PI5P4Ka inh: PI5P4K alpha (human) kinase inhibition; P48426; PI5P4Kalpha enzyme, ADP-Glo luminescence, 60 min; hits give low values; actives 1.2% (n = 330,000); max response, %; AID 652105; active = max response of -50% or lower; inconclusive = between -30% and -50%; inactive = -30% or higher; also: value at the top dose of about 77 µM; % is scaled to controls: 0 for no effect and ±100 for the full control effect
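PI5P4Kalpha ADP-Glo assay; 5 microM ATP final; 60 min RT reaction; HEPES pH 7.4/EGTA/CHAPS, 5% DMSO; controls lacking substrate or enzyme; luminescent end-point.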
FEN1 inh: human FEN1 inhibition. P39748. Recombinant FEN1 flap cleavage, fluorescence, 15 min. Potency, µM (highest dose often 114 µM), without a hit: top-dose activity change, negative = inhibition, actives largely listed as inhibitors. actives 0.35% (n = 390,000); also: potency is read from the fitted curve at half-maximal effect; % is scaled to controls: 0 for no effect and ±100 for the full control effect; nearly all actives have a fitted effect of over 65% in size
Target sequence (P39748 whole entry, looked up): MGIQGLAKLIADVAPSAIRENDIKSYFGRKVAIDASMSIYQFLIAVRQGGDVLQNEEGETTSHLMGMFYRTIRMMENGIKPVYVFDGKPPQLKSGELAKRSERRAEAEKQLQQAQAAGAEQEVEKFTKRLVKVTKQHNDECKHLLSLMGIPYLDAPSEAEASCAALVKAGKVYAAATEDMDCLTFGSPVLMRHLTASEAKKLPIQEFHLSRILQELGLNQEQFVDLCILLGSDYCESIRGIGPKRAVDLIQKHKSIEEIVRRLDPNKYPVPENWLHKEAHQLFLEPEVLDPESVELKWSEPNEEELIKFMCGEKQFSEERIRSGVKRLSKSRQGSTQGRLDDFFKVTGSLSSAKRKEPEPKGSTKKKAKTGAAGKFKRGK
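FEN1 at 10 nM preincubated with compounds 15 min at room temperature, then flap DNA substrate added at 50 nM final. Signal read at 0 and 15 min; concentration-response fitted with four-parameter Hill equation.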
Numbers without * were called inactive; ? = inconclusive; / = not tested or not shown; ! = not active in a repeat; [ ] = dose if it differs, or a comment. Unless noted, calls follow the shape of the dose curve; as a rule, active = well fitted curve in the direction sought with a large enough effect; inconclusive = small, poorly fitted or top-dose-only effect, or another doubt; inactive = no such curve, though single readings can be large; an effect the other way counts as inactive or inconclusive.

SMILES	VDR inhibitor	PLK1 PBD block	TCR act	WRN helicase inh	PI5P4Ka inh	FEN1 inh
Cc1ccc(CCNC(=O)CN2C(=O)COc3ccc(S(=O)(=O)N4CCCCCC4)cc32)cc1	-16%	/	/	/	/	-9%
O=C(COC(=O)c1ccc([N+](=O)[O-])s1)NCCc1ccccc1	-12%	-23%	/	28%	-4	?
CC1CCN(c2nc3ccc(C(=O)O)cc3s2)CC1	-4%	-9%	-4%	6%	1	-3%
O=C(CSc1nnnn1-c1ccc(F)cc1)NC1CCCCC1	?	27µM*	-6%	7%	-4	4%
CCOC(=O)COc1ccc(/C=C(\C#N)c2nc3ccc(C)cc3[nH]2)cc1OC	-5%	/	/	/	/	7%
CC1CCN(S(=O)(=O)c2ccc3c(c2)N(CC(=O)NCc2cccnc2)C(=O)CS3)CC1	?	27µM*	-7%	2%	-20	7%
CCn1nnc2cc(C(=O)Nc3cccc(Cl)c3C)ccc21	9%	/	/	/	/	0%
O=C(Cn1c(=O)n(Cc2ccc3c(c2)OCO3)c(=O)c2ccc(C(=O)NC3CCCCC3)cc21)Nc1ccccc1F	-7%	/	/	/	/	-13%
CCC(CC)c1nnc(NC(=O)C2CC(=O)N(CCc3ccc(F)cc3)C2)s1 (configuration not stated)	79µM*	24µM*	-3%	-13%	-15	1%
CC(C)N(C)CCOC(=O)c1ccccc1Br	?	24µM*	-1%[46.1 µM]	6%	-16	5%
O=C(Nc1ccc(Cl)cc1Cl)c1cnn2c1NC(=C1CC1)C=C2C(F)F	/	/	/	/	/	-6%
Cc1cnc(NC(=O)Nc2ccc(OCc3ccccc3)cc2)c(Br)c1	-22%	30µM*	-11%	-2%	-2	14%
CCCCCCCc1c(C#N)c(N)[nH]c(=S)c1C#N	?	24µM*	7%	-33%	-56*	3%
O=C(Nc1cccc(Cl)c1)Nc1ccccc1OCc1cc(=O)n2ccccc2n1	6%	/	/	/	/	-5%
CC(C)c1ccc(NC(=O)CSc2nc(=O)n(Cc3cccnc3)c3c2CCC3)cc1	-8%	/	/	/	/	11%
N#Cc1c2c(c(Cl)n3c1nc1ccccc13)CCCC2	/	/	/	/	/	-1%
CC(=O)c1ccc(N2CCN(C(=O)CS(=O)(=O)c3cccc4nsnc34)CC2)cc1	7%	/	/	/	/	-4%
O=C1/C(=C\c2ccccc2)CCC/C1=C/c1ccccc1	?	-9%	-8%	-14%	-5	3%
Cc1ccc(N(C(C)C(=O)Nc2ccc3c(c2)OCO3)S(C)(=O)=O)cc1 (configuration not stated)	?	3µM*	1%	?	?	-5%
O=C1NN(c2cccc(Br)c2)C(=O)/C1=C/c1cccs1	?	19µM*	2%	2%	-4	-1%
CCOC(=O)c1cccc(NC(=O)COc2ccc3c(C)cc(=O)oc3c2)c1	-12%	/	/	/	/	-6%
COc1ccc(OC)c(C2C(C#N)=C(N)Oc3c2c(C)nn3-c2cccc(Cl)c2)c1 (configuration not stated)	-8%	24µM*	-2%	-3%	/	-7%
FC(F)(F)c1ccccc1-c1cncnc1NCCN1CCOCC1	45µM*	/	/	/	/	/
O=C(O)C1Nc2ccc(Br)cc2C2C=CCC12 (configuration not stated)	?	5.3µM*	1%	28µM*	-82*	?
N=C1C(c2nc(-c3cccc([N+](=O)[O-])c3)cs2)=C(O)CN1NC(=O)c1ccco1	14%	-30%	-9%	?	-55*	-21%
SMILES	VDR inhibitor	PLK1 PBD block	TCR act	WRN helicase inh	PI5P4Ka inh	FEN1 inh
CCC(C)NC(=O)c1cc(C)no1 (configuration not stated)	11%	30µM*	/	-1%	2	1%
COc1ccc(CNc2ncnc3ccc(-c4ccc5c(c4)OCO5)cc23)c(OC)c1	-15%	/	/	/	/	/
COc1ccc(C2Nc3ccccc3C(=O)N2NS(C)(=O)=O)c(OC)c1 (configuration not stated)	?	21µM*	-2%	3%	0	-2%
O=C(Nc1cccc(C(F)(F)F)c1)c1ccc2nc(-c3ccco3)c(-c3ccco3)nc2c1	20µM*	5.3µM*	5%	25µM*	-102*	?
C#CCOCCOCCOCCNc1nc(N2CCN(C(=O)CCCCCCCCCCNC(=O)[C@H](CCCCN)n3cc(C)nn3)CC2)nc(N2CCN(C(=O)CCCCCCCCCCNC(=O)[C@H](CCCN=C(N)N)n3cc(C[C@@H](C)CC)nn3)CC2)n1	38%	10%	-6%	45µM*	-51*	22µM*
CC(C)C[C@@H](CN=[N+]=[N-])N1CCN(CCc2ccccc2)CCC1=O	/	/	/	/	/	-8%
CCN(CC)C(=O)CSc1nc2c(sc(=S)n2CC)c(=O)n1-c1ccccc1	-1%	-4%	-5%	11%	1	-7%
Cc1cc(SCC(=O)N/N=C/c2ccc(O)c(O)c2O)c(C)cc1Br	-18%	6µM*	1%	50µM*	-87*	40µM*
Cc1cccc(-c2noc(CN(C(=O)c3ccc4c(c3)OCO4)C(C)C)n2)c1	-8%	27µM*	1%	-4%	-12	-21%
Cc1ccccc1Nc1oc(-c2ccccc2)nc1-c1ccccc1	-4%	/	/	/	/	/
Cc1ccc(N=N/C(=C\O)C(=O)c2ccc(Cl)cc2)cc1	3%	24µM*	1%	2%[57.1 µM]	-5	-11%
CCOc1ccc(NC(=O)CCNS(=O)(=O)c2ccc3c(c2)CC(C)N3C(C)=O)cc1 (configuration not stated)	?	3µM*	1%	6%	?	-22%
Cc1ccc(-c2csc(C3=C(O)CN(NC(=O)c4ccc([N+](=O)[O-])cc4)C3=N)n2)cc1	-1%	-19%	-4%	-1%	-7	-18%
CC1=CC(=O)C2=C(C)CC[C@@H]3[C@@H](OC(=O)[C@H]3C)[C@H]12	4%	/	/	/	/	/
CC(=O)Nc1ccc(S(=O)(=O)NC(CC(=O)N(C)Cc2ccccc2)C(C)C)cc1 (configuration not stated)	-14%	3.4µM*	9%	-17%	-53*	-4%
COc1ccccc1Nc1nc(NCc2ccco2)c2ccccc2n1	-12%	8%	-4%	-31%	-6	-19%
CCN(C(=O)C(=O)c1c(C)[nH]c2ccccc12)c1ccccc1	/	/	/	/	/	-20%
Oc1cccc(/C=N/N2CCCCC2)c1O	-3%	5%	2%	-4%	2	-5%
CSC1=NCCN1C(=O)c1ccc(S(=O)(=O)N(C)C)cc1	-21%	27µM*	-6%	0%	3	-15%
NC(=S)n1[nH]c(-c2ccc([N+](=O)[O-])cc2)c(N=Nc2cccc(Cl)c2)c1=O	8%	?	-3%	-11%	-79*	50µM*
Cc1ccc(S(=O)(=O)NN2C(=O)/C(=C/c3ccc(C(=O)O)cc3)SC2=S)cc1	?	-8%	-3%	-35%	-57*	50µM*
